The values below come from doi:10.1101/2024.03.05.583629.

Sequence of pT7_6His-AlfaTag-HOXD13 (P35453 263-343): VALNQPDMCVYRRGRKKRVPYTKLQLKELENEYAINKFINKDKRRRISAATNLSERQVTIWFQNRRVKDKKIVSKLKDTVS

The experiment concerns the target pT7_6His-AlfaTag-HOXD13 (human, UniProt P35453 263-343). The experiment can be described thus: PADIT-seq. The following applies: dsDNA, one strand shown.
“CTCGAGGATATCAAGATCTGGCCTCGGCATTTTAGCGGGAACCTCTAGCTAGCCGACTCACTATAGGGATAATCGCCCTGAGCAAAGACC”: the binding signal was 0.146 ± 0.1 log2FC. As to “CTCGAGGATATCAAGATCTGGCCTCGGCCGCCCAGCGGGAACCTCTAGCTAGCCGACTCACTATAGGGATAATCGCCCTGAGCAAAGACC”, the binding signal was -0.602 ± 0.194 log2FC. Sequence “CTCGAGGATATCAAGATCTGGCCTCGGCTAGGTAAAAGGAACCTCTAGCTAGCCGACTCACTATAGGGATAATCGCCCTGAGCAAAGACC” showed a binding signal of -0.394 ± 0.106 log2FC. The result for “CTCGAGGATATCAAGATCTGGCCTCGGCGCGATGGCGGGAACCTCTAGCTAGCCGACTCACTATAGGGATAATCGCCCTGAGCAAAGACC” reads -0.944 ± 0.133 log2FC; that for “CTCGAGGATATCAAGATCTGGCCTCGGCCTTTTAGCTGGAACCTCTAGCTAGCCGACTCACTATAGGGATAATCGCCCTGAGCAAAGACC”, -0.366 ± 0.11 log2FC. The result for “CTCGAGGATATCAAGATCTGGCCTCGGCCTTTTATAAGGAACCTCTAGCTAGCCGACTCACTATAGGGATAATCGCCCTGAGCAAAGACC” reads 3.23 ± 0.0726 log2FC; that for “CTCGAGGATATCAAGATCTGGCCTCGGCCTTTTATCAGGAACCTCTAGCTAGCCGACTCACTATAGGGATAATCGCCCTGAGCAAAGACC”, 2.19 ± 0.0738 log2FC; that for “CTCGAGGATATCAAGATCTGGCCTCGGCCTTTTAGTTGGAACCTCTAGCTAGCCGACTCACTATAGGGATAATCGCCCTGAGCAAAGACC”, 0.113 ± 0.0927 log2FC. The result for “CTCGAGGATATCAAGATCTGGCCTCGGCCGGGTAAAAGGAACCTCTAGCTAGCCGACTCACTATAGGGATAATCGCCCTGAGCAAAGACC” reads -0.304 ± 0.0906 log2FC; that for “CTCGAGGATATCAAGATCTGGCCTCGGCCCAGTAAAAGGAACCTCTAGCTAGCCGACTCACTATAGGGATAATCGCCCTGAGCAAAGACC”, 2.32 ± 0.0885 log2FC.
